Data from PubChem BioAssay AID720700 (The Scripps Research Institute Molecular Screening Center, 2013).
Out of some 370,000 compounds screened, about 3,100 (0.84%) were called active. Only a selection was taken, and actives are over-represented in it overall. A number with no mark means an inactive call. Rule as the data show it: active = inhibition above about 9.5%; inactive = the rest.

target: 1-phosphatidylinositol 4,5-bisphosphate phosphodiesterase gamma-1 (Homo sapiens) (UniProt P19174); experiment: blockers of human PLCG1 activity – biochemical, fluorescence, purified enzyme, primary screen (AID 720700); conditions: purified PLC-gamma1, fluorogenic substrate, at 12.2 µM, hits give high values
Sequence (P19174 whole entry, looked up): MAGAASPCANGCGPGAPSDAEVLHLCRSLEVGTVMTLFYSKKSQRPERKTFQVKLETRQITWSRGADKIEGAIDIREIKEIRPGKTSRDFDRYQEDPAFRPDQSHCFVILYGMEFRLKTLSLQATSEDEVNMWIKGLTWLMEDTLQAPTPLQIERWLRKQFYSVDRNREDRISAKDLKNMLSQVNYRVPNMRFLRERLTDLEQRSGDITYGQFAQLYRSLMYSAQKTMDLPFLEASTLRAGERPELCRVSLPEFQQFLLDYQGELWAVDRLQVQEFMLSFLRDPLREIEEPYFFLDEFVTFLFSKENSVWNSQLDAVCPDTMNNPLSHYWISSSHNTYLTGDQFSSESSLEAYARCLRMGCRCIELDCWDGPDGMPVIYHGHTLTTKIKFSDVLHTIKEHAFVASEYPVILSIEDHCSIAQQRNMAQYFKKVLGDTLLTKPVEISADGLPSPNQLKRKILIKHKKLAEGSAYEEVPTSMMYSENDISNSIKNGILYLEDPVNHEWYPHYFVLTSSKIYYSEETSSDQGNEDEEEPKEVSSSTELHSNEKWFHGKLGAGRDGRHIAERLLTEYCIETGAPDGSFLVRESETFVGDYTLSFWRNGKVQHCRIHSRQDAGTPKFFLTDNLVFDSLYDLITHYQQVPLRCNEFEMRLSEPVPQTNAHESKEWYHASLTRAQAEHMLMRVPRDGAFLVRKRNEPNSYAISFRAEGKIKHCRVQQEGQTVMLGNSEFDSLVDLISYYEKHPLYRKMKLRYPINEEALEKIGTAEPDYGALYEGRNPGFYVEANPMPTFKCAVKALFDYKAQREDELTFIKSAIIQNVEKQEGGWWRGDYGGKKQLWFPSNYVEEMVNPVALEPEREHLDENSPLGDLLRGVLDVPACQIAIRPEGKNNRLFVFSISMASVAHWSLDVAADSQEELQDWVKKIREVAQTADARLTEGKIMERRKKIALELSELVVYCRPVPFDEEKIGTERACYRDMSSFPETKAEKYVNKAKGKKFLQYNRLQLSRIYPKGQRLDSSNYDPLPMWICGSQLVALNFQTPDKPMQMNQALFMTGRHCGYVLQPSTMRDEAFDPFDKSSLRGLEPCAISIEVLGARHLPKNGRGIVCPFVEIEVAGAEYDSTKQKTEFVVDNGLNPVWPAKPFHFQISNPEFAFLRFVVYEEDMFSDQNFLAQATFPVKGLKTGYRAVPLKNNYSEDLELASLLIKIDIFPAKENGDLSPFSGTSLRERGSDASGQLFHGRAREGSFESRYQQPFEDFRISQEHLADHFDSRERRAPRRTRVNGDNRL

Row | SMILES | inhibition
1 | CN(C)/C=C/c1c(C#N)c(=O)ncn1Cc1ccccc1 | 2.62%
2 | COc1ccc(NC(=O)c2ccc(OC)cc2)cc1 | 11% (active)
3 | Cc1nc(COc2cccc(Cl)c2)sc1C(=O)/C=C/N(C)C | -0.19%
4 | Cc1ccccc1C(=O)Nc1ccccc1Sc1ccccc1 | 10.7% (active)
5 | CC12c3ccccc3C(c3ccccc31)C1C(=O)N(Cc3cccnc3)C(=O)C12 (stereo not drawn) | 1.04%
6 | COC(=O)C[C@H]1CC[C@H]2[C@H](COc3ccc(NC(=O)C4CC4)cc3C(=O)N2C)O1 | -1%
7 | COC(=O)[C@@]12CCCCC3=C1N(CCC3)C(=O)[C@H]2CC(=O)NCc1cccc2ccccc12 | 3.71%
8 | CN(C(N)=NC(=O)/C=C/c1ccccc1)C(C#Cc1ccccc1)Cc1ccccc1 (stereo not drawn) | -3.61%
9 | Cc1ccc(C(c2nnnn2CS(=O)(=O)c2ccc(C)cc2)N2CCC(C)CC2)cc1 (stereo not drawn) | 0.22%
10 | Nc1nnc(SCC(=O)OCc2ccc(Cl)c(Cl)c2)s1 | 10.9% (active)
11 | C=CCSC(CC)(CC)C(N)=O | 11.9% (active)
12 | CCOC(=O)[C@]12CCCCC/C=C\1N(Cc1ccc(OC)cc1)C(=O)[C@H]2CC(=O)N1CCOCC1 | -0.42%
13 | COC(=O)C12C=C3CC(c4ccccc4)=C3C(=O)N1Cc1[nH]c3ccccc3c1C2 (stereo not drawn) | -9.2%
14 | Cc1ccc(C(=O)N2CCCC2)c(F)c1F | 2.59%
15 | O=C(C(=O)N1CCN(c2ccccc2)CC1)c1ccc2c(c1)OCO2 | -0.77%
16 | O=C(CCNS(=O)(=O)c1ccc(Br)cc1)NCC1CCCO1 (stereo not drawn) | 12.3% (active)
17 | Cc1ccc(-n2c(SCC(=O)Nc3ccc(S(=O)(=O)Nc4nccs4)cc3)nnc2-c2cccnc2)cc1 | 6.23%
18 | C=CCN(c1ccc(C(N)=O)cc1)S(C)(=O)=O | 2.1%
19 | O=C(CN1CCCCC1)Nc1ccccc1C(=O)NC1CC1 | 3.56%
20 | CCN(CC)C(=O)CC[C@@H]1CC[C@]2(CCCN(S(=O)(=O)C3CCCCC3)C2)O1 | -1.56%
21 | Cc1cc(NS(=O)(=O)c2ccc(NC(=O)CSc3nnc(-c4ccc(C(C)(C)C)cc4)n3Cc3ccco3)cc2)nc(C)n1 | -1.67%
22 | Cc1ccc(S(=O)(=O)Cn2nnnc2CN2CCN(Cc3ccc4c(c3)OCO4)CC2)cc1 | 10.9% (active)

Row | SMILES | inhibition
23 | O=C(NCc1cccs1)C1CCCN(S(=O)(=O)c2ccc([N+](=O)[O-])cc2)C1 (stereo not drawn) | 3.77%
24 | COc1ccc(Cn2cc(CN3[C@@H](CC(C)C)COc4cc(Br)ccc4S3(=O)=O)nn2)cc1 | 3.87%
25 | CC(C)N1CCCCC(NC(=O)C(C)(C)C)C1=O (stereo not drawn) | -0.44%
26 | Oc1oc(-c2ccccc2Br)nc1/C=N/c1ccccn1 | -17.6%
27 | CCCCc1nc2ccccc2c(NC(=O)CN2CCN(C)CC2)c1CCC | 31.4% (active)
28 | CC(=O)c1cc(-c2ccc3ccccc3c2)c(=O)n2c1CCC2 | -43.4%
29 | CC(C)Oc1ccc(CC(=O)NNC(=S)Nc2ccc(Br)cc2)cc1 | 9.8% (active)
30 | Cc1cc(O)c(NC(=O)c2ccc(C)c([N+](=O)[O-])c2)cc1C | 4.76%
31 | O=C(Nc1ccc(S(=O)(=O)N2CCOCC2)cc1)c1ccc2ncsc2c1 | -4.28%
32 | COc1ccc(S(=O)(=O)N2CCC(C(=O)NCCC(=O)Nc3ccccc3OC)CC2)cc1 | 0.77%
33 | CCC(NC(=O)C1C2C=CC3(CN(Cc4ccccc4)C(=O)C13)O2)c1ccccc1 (stereo not drawn) | -2%
34 | CC(=O)c1c(C)[nH]c(C(=O)OCC(=O)Nc2sc3c(c2C#N)CCCC3)c1C | -7.9%
35 | CCOC(=O)Nc1ccc(NC(=O)OCC)cc1 | 11.8% (active)
36 | COc1ccc(CCNC(=O)COC(=O)Cc2cccc(F)c2)cc1 | -3.08%
37 | COc1cccc(N(C)C(=O)[C@@H](C)[C@@H](O)c2ccc3ccccc3c2)c1 | -0.17%
38 | COCCCNC(=O)C1CC(=O)N(CCc2ccccc2)C1 (stereo not drawn) | 7.12%
39 | COc1ccc(C2CC=C(C(=O)O)C(c3ccccc3F)N2S(=O)(=O)c2ccc(C)cc2)cc1OC (stereo not drawn) | -0.05%
40 | CCc1cc(C(=O)c2ccc(OC)cc2)c(NC(=O)CN2CCN(C)CC2)s1 | -5.73%
41 | COc1ccc(C(=O)OCCN2CCN(C3CN(Cc4cn(Cc5ccccc5F)nn4)S(=O)(=O)C3)CC2)cc1OC (stereo not drawn) | -0.1%
42 | COc1ccc(CN2C(=O)N3Cc4cc(OC)ccc4C3CS2(=O)=O)cc1 (stereo not drawn) | 0.38%
43 | CCC(=O)OCCCN1C(=O)CCC12CCC(c1ccccc1)CC2 (stereo not drawn) | 1.02%
